Only some compounds are listed: those with a hit (about 11% of all), similar ones and a draw of the others.
Pf growth 96h: Primary qHTS for delayed death inhibitors of the malarial parasite plastid, 96 hour incubation; P. falciparum luciferase reporter growth, 96 h; 320,000 compounds, 6.9% hits; Potency, µM (doses to about 28.7 µM), most hits filed as inhibitors; AID 504834, 2011
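96 h incubation, 37 C, 5% CO2, of luciferase-reporter P. falciparum-infected RBCs (2% hematocrit, 0.05% parasitemia final) with test compounds; endpoint luminescence.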
Pf growth 48h: Primary qHTS for delayed death inhibitors of the malarial parasite plastid, 48 hour incubation; P. falciparum luciferase growth in erythrocytes, 48 h; AID 504832, 2011; 310,000 compounds, 5.9% hits; Potency, µM (doses to about 28.7 µM), actives largely listed as inhibitors
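Luminescence readout; reporter = integrated firefly luciferase in P. falciparum. RBC culture at 2% hematocrit, 0.1% parasitemia final, 37 C/5% CO2; decreased signal taken as growth inhibition.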
HCV inh: qHTS Assay for Inhibitors of Hepatitis C Virus (HCV); Huh7.5.1 HCVcc-Cre infection, luciferase reporter, 44 h; Potency, µM (top dose mostly 41.8 µM), actives largely listed as inhibitors; 340,000 compounds, 3.4% hits
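Seed cells (1,000/well) for 4 h; treat with compound and infect with HCVcc-Cre, moi about 0.5. Incubate 44 h, then detect luciferase activity.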
VACV mCherry inh: qHTS for Stage-Specific Inhibitors of Vaccinia Orthopoxvirus: mCherry Reporter Primary qHTS. Vaccinia virus mCherry reporter infection, fluorescence. Potency, µM (top dose mostly 36.5 µM), actives largely listed as inhibitors. 310,000 compounds, 0.63% hits. AID 720579, 2013; calls by dose curve; tested in A549 cells; also: nearly all actives have a fitted effect of over 35% in size
Vaccinia Venus: qHTS for Stage-Specific Inhibitors of Vaccinia Orthopoxvirus: Venus Reporter Primary qHTS | Vaccinia virus Venus reporter expression, fluorescence | Potency, µM (doses to about 36.5 µM), most hits filed as inhibitors | 330,000 compounds, 0.46% hits | AID 720580, 2013; calls by dose curve; tested in A549 cells; also: nearly all actives have a fitted effect of over 30% in size
NS1 function inh: qHTS Assay for Inhibitors of Influenza NS1 Protein Function | 270,000 compounds, 0.4% hits | Potency, µM (series often up to 46.1 µM); calls by dose curve; also: actives are rising curves; nearly all actives have a fitted effect of over 50% in size
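Recovery from NS1-induced slow growth read by OD600 in budding yeast switched to galactose assay medium (pH 6.0, -URA) at 1:100 dilution. Compound 23 nl per well; the matching strain lacking NS1 serves as control.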
Of the large screens only hits and unclear results are named; the others gave an inactive call. Unless noted, calls follow the shape of the dose curve; as a rule, active = well fitted inhibition curve with a large enough effect; inconclusive = small, poorly fitted or top-dose-only effect, or another doubt; inactive = no such curve, though single readings can be large or run the other way.

Cc1cccc(C)c1NC(=O)C(=O)NCCCN1CCOCC1	VACV mCherry inh 6.3µM, Vaccinia Venus 2µM
Cc1cn([C@H](C(=O)NCCCCCCCCCCC(=O)N2CCN(C(=O)OC(C)(C)C)CC2)[C@@H](C)O)nn1	Pf growth 96h 9.3µM, Pf growth 48h 10µM, HCV inh inconclusive (no result: NS1 function inh)
CC(C)(C)OC(=O)NCc1ccc(CNC(=O)c2nc[nH]c2C(=O)NCc2ccccc2)cc1	Pf growth 96h 2.94µM, Pf growth 48h 10.4µM, HCV inh inconclusive (no result: NS1 function inh)
CNc1nc(Oc2ccc(C(=O)OC)cc2)nc(SC)n1	Pf growth 48h 10µM
C#CCOCCOCCOCCNc1nc(N2CCN(C(=O)CCCCCCCCCCNC(=O)[C@H](CO)n3cc(CCCSC)nn3)CC2)nc(N2CCN(C(=O)CCCCCCCCCCNC(=O)[C@@H]([C@H](C)O)n3cc(C)nn3)CC2)n1	Pf growth 96h 0.093µM, Pf growth 48h 0.29µM, HCV inh inconclusive (no result: VACV mCherry inh, Vaccinia Venus, NS1 function inh)
CC(C)(C)c1ccc(/C=C/C(=O)c2ccc(NC3=NCCCS3)cc2)cc1	Pf growth 96h inconclusive, Pf growth 48h 17µM, HCV inh 11µM (no result: VACV mCherry inh, Vaccinia Venus)
CCOC(=O)c1[nH]c(Cc2[nH]c(C(=O)OCC)c(C)c2CCC(=O)OC)c(CCC(=O)OC)c1C	Pf growth 48h 1.7µM, HCV inh inconclusive (no result: VACV mCherry inh, Vaccinia Venus)
Cc1ccc(-c2nc(CSCC(=O)NCCN3CCN(Cc4ccccc4)CC3)c(C)o2)cc1	HCV inh 13µM (no result: VACV mCherry inh, Vaccinia Venus)
COc1cccc(C(c2nnnn2Cc2ccccc2)N2CCC(n3c(=O)[nH]c4ccccc43)CC2)c1OC (configuration not stated)	none (no result: Pf growth 96h, Pf growth 48h, HCV inh, NS1 function inh)
Cc1onc(-c2c(F)cccc2Cl)c1C(=O)Nc1nnc(C2CC2)s1	Pf growth 96h inconclusive, Pf growth 48h inconclusive (no result: VACV mCherry inh)
Oc1c(Br)cc(C=Nc2ccc3nc(-c4ccccc4)[nH]c3c2)c(O)c1Br	Pf growth 48h inconclusive (no result: NS1 function inh)
CCSc1ccc([C@@H]2[C@@H]3C(=O)N(CC)C(=O)[C@@H]3[C@]3(C(=O)OC)CCCCN23)cc1	HCV inh 0.71µM (no result: NS1 function inh)
COc1cc(N)c(Cl)cc1C(=O)OC(C)C(=O)Nc1cccc(S(=O)(=O)N2CCOCC2)c1 (configuration not stated)	Pf growth 96h inconclusive, Pf growth 48h inconclusive (no result: NS1 function inh)
Cc1ccccc1CN1CCC(n2nccc2NC(=O)c2cccnc2)CC1	Pf growth 96h 9.28µM, Pf growth 48h inconclusive
FCCCOc1ccc(-c2nccc(-c3ccc(Br)cc3)n2)cc1	none (no result: VACV mCherry inh)
N=c1c(C(=O)NC2CCCCC2)cc2c(=O)n3ccccc3nc2n1CCc1ccccc1	Pf growth 96h 1.7µM, Pf growth 48h 1.5µM, HCV inh inconclusive
C=C1C(CCl)(CCl)C2(Cl)C(Cl)C(Cl)C1(Cl)C2(Cl)Cl (configuration not stated)	Pf growth 96h 2.69µM, Pf growth 48h 1.9µM (no result: HCV inh, VACV mCherry inh, Vaccinia Venus, NS1 function inh)
CCOC(=O)Nc1ccc2c(c1)N(C(=O)CCN(C)C)c1ccccc1S2	HCV inh 12.6µM (no result: VACV mCherry inh, Vaccinia Venus)
COc1cc(C(=O)N/N=C/c2ccc(OC)c(CN3CCN(c4ccc(F)cc4)CC3)c2)ccc1O	Pf growth 48h inconclusive, HCV inh 25.1µM (no result: VACV mCherry inh, Vaccinia Venus, NS1 function inh)
Cc1ccc(S(=O)(=O)NCCSc2nnnn2-c2ccc(C(N)=O)cc2)cc1	Pf growth 96h inconclusive, Pf growth 48h inconclusive
CC1(C)CC(=O)C(N=Nc2ccc(OC(F)F)cc2)=C(O)C1	none (no result: NS1 function inh)
Cc1cc(C)c(NC(=O)CCCN2CCOCC2)c(C)c1	none (no result: VACV mCherry inh, Vaccinia Venus)
CSc1ccc(CNc2ncc(-c3cccc([N+](=O)[O-])c3)n2C)cc1	HCV inh inconclusive (no result: VACV mCherry inh, Vaccinia Venus)
O=C(C1=C[C@H](c2ccc(C(F)(F)F)cc2)C[C@H](OCc2ccc(CO)cc2)O1)N1CCCCCCC1	Pf growth 96h 9.3µM, Pf growth 48h inconclusive
COc1cc(CN2CCN(C(=O)c3ccccc3F)CC2)cc(OC)c1OC	none (no result: VACV mCherry inh, Vaccinia Venus)
COC(=O)C1=C(C)N(Cc2ccccc2)C(=NCCc2cccnc2)N[C@H]1c1ccccc1	Pf growth 96h 14.7µM, Pf growth 48h inconclusive
